Reference: PubChem BioAssay AID1626 (SRMLSC, 2009)
Where “and” joins values, the source holds several entries; their conditions need not be identical. Identical values can stand only once. Hit rate of the full screen: of about 220,000 compounds, about 2,000 (0.91%) were called active. About 2% were inconclusive and are not listed. The list is a sample of the results. Potency and affinity values are given separately. A number with no mark means an inactive call. Cut-off read from the data, not from the text of the source: inconclusive = inhibition above about 80% without an active follow-up result; inactive = below that; test concentration not stated here.

Assay: M. tuberculosis H37Rv growth inhibitors, H37Rv strain (AID 1626);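 note: bacteria incubated seven days before Alamar blue readout; 0% = bacteria only wells and 100% = bacteria with antibiotic wells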
Conditions: active compounds read high, concentration not given here

| Structure (SMILES) | inhibition |
| --- | --- |
| Cn1cnc([N+](=O)[O-])c1Nc1cccc(O)c1 | -3.69% |
| O=C(CSc1nc2ccc(Nc3nc(N4CCCC4)nc(N4CCCC4)n3)cc2s1)NCc1ccco1 | 68.7% |
| CC(=O)CSc1nc2ccc(Nc3nc(N4CCOCC4)nc(N4CCOCC4)n3)cc2s1 | 4.02% |
| Cc1cccc(Nc2nc(NCc3ccco3)nc(N3CCOCC3)n2)c1 | -1.15% |
| COc1ccc(Nc2nc(NCc3ccco3)nc(N3CCOCC3)n2)cc1 | -1.04% |
| O=C(Cn1c[n+](CC(=O)c2ccc([N+](=O)[O-])cc2)cn1)c1ccc([N+](=O)[O-])cc1 | -5.51% and -5.64% |
| O=C(Cn1cc[n+](Cc2ccccc2)c1)c1ccc([N+](=O)[O-])cc1 | 14% |
| Cc1ccc2oc(=O)c(/C=C(\O)c3ccccc3)nc2c1 | -10.4% |
| Cc1ccc2oc(=O)c(/C=C(\O)c3sc(C)nc3C)nc2c1 | -8.77% |
| Cc1ccc2oc(=O)c(/C=C(\O)c3cccs3)nc2c1 | -2.1% |
| C/C(O)=C\c1nc2ccccc2oc1=O | 75.9% |
| Cc1ccc(/C(O)=C/c2nc3cc(C)ccc3oc2=O)cc1 | 16.9% |
| O=c1oc2ccccc2nc1/C=C(O)/C=C/c1ccc(F)cc1 | 63.9% |
| O=c1oc2cc([N+](=O)[O-])ccc2nc1/C=C(O)/C=C/c1ccccc1 | -2.36% |
| O=c1oc2cc([N+](=O)[O-])ccc2nc1/C=C(\O)c1cccc(Br)c1 | -3.89% |
| C=CCc1cc(OC)ccc1OCCOCCN1CCc2ccccc2C1 | 6.94% |
| COc1cccc(CNc2ccc(F)c(Cl)c2)c1 | 12.1% |
| OCCC1CN(Cc2cccnc2)CCN1CCc1ccccc1 (stereo unspecified) | -0.305% |
| O=C(C[n+]1cc(-c2ccc(F)cc2)n2c1CCC2)c1cccs1 | 0.03% |
| O=C(C[n+]1cc(-c2ccccc2)n2c1CCCCC2)c1ccc(Cl)cc1 | 18.6% |
| COc1ccc(-c2c[n+](CC(=O)N3c4ccccc4Sc4ccccc43)c3n2CCC3)cc1 | 78.6% |
| O=C(C[n+]1cc(-c2ccc(F)cc2)n2c1CCC2)OCc1ccccc1 | -9.6% |
| O=C(C[n+]1cc(-c2ccc(Cl)cc2)n2c1CCCCC2)c1ccccc1 | -4.68% |
| O=C(C[n+]1cc(-c2ccccc2)n2c1CCC2)OCc1ccccc1 | -7.15% |

| Structure (SMILES) | inhibition |
| --- | --- |
| Cc1ccc(-c2c[n+](CC(=O)c3cccs3)c3n2CCC3)cc1 | 18.1% |
| O=C(C[n+]1cc(-c2ccccc2)n2c1CCC2)c1cccs1 | -2.31% |
| O=C1CC(SCCc2nc3ccccc3[nH]2)C(=O)N1c1ccc(F)cc1 (stereo unspecified) | -1% |
| CS(=O)(=O)N(CC(=O)NC1CCCC1)Cc1ccc(Cl)cc1 | -2.78% |
| Cc1nc(Cl)c(C(=O)NC(C)(C)C)c(C)c1Cl | -4.14% |
| COc1ccc(N2C(=O)CCC(C(=O)NCc3ccccn3)C2c2ccc(OC)c(OC)c2)cc1 (stereo unspecified) | -14.1% |
| CC(=O)N1CCN(c2ccc([N+](=O)[O-])cc2C=C2C(=O)NC(=O)NC2=O)CC1 | 7.44% |
| CSc1nc2ccccc2n1CC(=O)Nc1ccccc1 | -4.24% |
| Cc1[nH]c2ccc(C(=O)OCCN(C)C)cc2c1C | -4.75% |
| O=C(C[n+]1cc(-c2ccc(Cl)c(Cl)c2)n2c1CCC2)OCc1ccccc1 | 4.51% |
| O=C(C[n+]1cc(-c2ccc(Cl)c(Cl)c2)n2c1CCC2)c1cccs1 | 3.68% |
| CCOCCCNCc1ccc(OC)cc1 | -2.12% |
| N#Cc1nc(-c2ccccc2F)oc1NCCc1ccccn1 | 4.27% |
| Cc1cc(C)cc(NC(=O)Nc2ccc3c(c2)N(C)C(=O)CS3)c1 | 1.91% |
| CCC1CCC/C1=N\NC(=O)c1cc(C)[nH]n1 (stereo unspecified) | -7.04% |
| CC(C)(C)C(=O)COc1ccccc1[N+](=O)[O-] | 0.09% |
| NNC(=O)COc1ccccc1[N+](=O)[O-] | -1.65% |
| CC(C)(Oc1ccc(Cl)cc1)C(=O)N/N=C/c1cn[nH]c1-c1ccccc1 | -0.17% |
| CC1CCC2(CC1)OCC1(CCC3(COC4(CCC(C)CC4)OC3)C1=O)CO2 (stereo unspecified) | -1.15% |
| CCOC(=O)CNC(=O)CNC(=O)c1ccc(OC)cc1 | -5.13% |
| CCCCOc1ccc(C(=O)NCC(=O)NCC(=O)OCC)cc1 | 5.43% |
| Cc1ccc(S(=O)(=O)N(C)C)cc1-n1c(SCC(=O)Nc2ccccc2)nc2ccccc2c1=O | 1.63% |
| Cc1nnc(Sc2cc(NCCCO)c([N+](=O)[O-])c3nonc23)s1 | -2.43% |
| Cc1nnc(Sc2cc(NCCO)c([N+](=O)[O-])c3nonc23)s1 | -7.45% |

| Structure (SMILES) | inhibition |
| --- | --- |
| Cn1ccnc1Sc1cc(NCCCO)c([N+](=O)[O-])c2nonc12 | 2.79% |
| CCOC(=O)N1CCN(c2cc(NCCO)c([N+](=O)[O-])c3nonc23)CC1 | -2.1% |
| COC(=O)CNC(=O)COC(=O)/C=C/c1ccccc1[N+](=O)[O-] | 3.19% |
| Cc1ccc(S(=O)(=O)NCCc2nnc3ccc(NCCCOC(C)C)nn23)cc1 | 0.94% |
| CC1(c2ccc([N+](=O)[O-])cc2)CC(C)(C)N(C(=O)c2ccccc2)c2ccccc21 (stereo unspecified) | 6.73% |
| CC1(c2cc([N+](=O)[O-])cc([N+](=O)[O-])c2)CC(C)(C)N(C(=O)c2ccccc2)c2ccccc21 (stereo unspecified) | 2.82% |
| CC(=O)C1=C(O)C(=O)N(Cc2ccco2)C1c1ccc2c(c1)OCO2 (stereo unspecified) | -9.04% |
| CC(C)NC(=O)C(=O)NCCc1ccc(Cl)cc1 | -1.47% |
| CCOC(=O)c1c(C)[nH]c(NC(=O)Nc2c(C)n(C)n(-c3ccccc3)c2=O)c1C | -2.03% |
| COc1ccc(O)c2c(=O)c3c(OC)cc4c(c3oc12)C1C=COC1O4 (stereo unspecified) | -3.61% |
| Cn1cc(CN2CCCC(C(=O)c3ccc(-c4ccccc4)cc3)C2)cn1 (stereo unspecified) | -1.15% |
| CSc1ccccc1C(=O)C1CCCN(Cc2cnn(-c3ccccc3)c2)C1 (stereo unspecified) | 0.775% |
| Cc1ccc(NC(=O)/C=C\C(=O)NCC(=O)O)cc1 | -2.38% |
| COC(=O)C1=C(C(=O)OC)[C@@H]2Nc3ccccc3[C@@]23C[C@@H](C(=O)OC)N(C(=O)c2ccco2)C3=N1 | -1.72% |
| Cc1ccc(C(=O)NCc2ccco2)cc1[N+](=O)[O-] | 0.79% |
| O=C(NCc1ccco1)c1cc([N+](=O)[O-])ccc1Cl | -6.78% |
| O=C(NCc1cn(-c2ccccc2)nc1-c1ccccc1)c1cccc([N+](=O)[O-])c1 | 10.1% |
| O=C(NCc1cn(-c2ccccc2)nc1-c1ccccc1)c1ccc([N+](=O)[O-])cc1 | -4% |
| CCOc1ccc(-c2cnc(N)n2C)cc1 | 5.53% |
| Cc1ccc(CSCCNC(=O)CN(c2cccc([N+](=O)[O-])c2)S(C)(=O)=O)cc1 | 0.16% |
| Cc1noc(C)c1COC(=O)C1(c2cccc(F)c2)CCCC1 | 5.81% |
| CCOC(=O)CC(=O)CSc1ncnc2c1nnn2-c1ccc(OC)cc1 | 0.52% |
| COC(=O)c1cccc(COC(=O)c2cccnc2SC)c1 | 5.06% |
| Cc1nn(C)c2ncc(C(N)=O)c(Oc3ccc(Cl)cc3)c12 | -11.3% |

| Structure (SMILES) | inhibition |
| --- | --- |
| Cc1nc(-c2ccc(Cl)cc2)sc1C1(C)CC(c2cccc([N+](=O)[O-])c2)=NO1 (stereo unspecified) | -8.66% |
| Cc1ccccc1CN(c1ccc(C(=O)NCc2cccnc2)cc1)S(C)(=O)=O | -13.5% |
| Cc1ccc(SCC(=O)Nc2ccc(S(=O)(=O)Nc3nccs3)cc2)cc1 | 13.6% |
| Fc1ccc(-n2cc(-c3ccccc3)c3c(NN4CCOCC4)ncnc32)cc1 | -8.02% |
| c1ccc(-c2cn(-c3ccccc3)c3ncnc(NCCCN4CCOCC4)c23)cc1 | 1.78% |
| CCN=C(N/N=C/c1ccc([N+](=O)[O-])cc1)SC | -6.2% |
| O=C(CNc1ccccc1C(=O)O)c1ccccc1 | -10.8% |
| Cc1ccc(NC(=O)C/C(N)=N/O)cc1C | 72.6% |
| Cc1ccc(S(=O)(=O)N(C)Cc2ccc(C(=O)NN=C3C4CC5CC(C4)CC3C5)cc2)cc1 | -4.86% |
| Nc1cc(N)cc(-c2nc3ccccc3o2)c1 | 53% |
| Nc1nc(-c2cc3ccccc3o2)cs1 | 3.5% |
| CNc1ccccc1C(C)(C)c1cc(-c2cccc(OC)c2)no1 | 3.34% |
| Cn1/c(=N\NC(=O)C2CCCCC2)sc2ccccc21 | 4.34% |
| CCOC(=O)c1c(C)n(C)c2ccc(OC(C)=O)cc12 | -1.73% |
| CCOC(=O)c1c(C)n(C)c2ccc(OCC(N)=O)cc12 | 0.2% |
| Cc1nn(C)c(C(=O)N/N=C/c2ccccc2)c1[N+](=O)[O-] | -7.25% |
| COc1ccc(-n2c(SC3CCOC3=O)nc3ccccc3c2=O)cc1Cl (stereo unspecified) | 5.75% |
| CN1CCN(c2ccc(NC(=O)COc3ccccc3Cl)cc2)CC1 | 6.62% |
| COc1cccc(C(C(=O)NC2CCCC2)N(Cc2ccccc2OC)C(=O)c2ccco2)c1 (stereo unspecified) | 2.53% |
| COc1ccc(Nc2oc(COc3ccc(OC)cc3)nc2C#N)cc1 | -0.92% |
| Cc1ccc2cccc(OC(=O)/C=C\c3ccccc3)c2n1 | -1.17% |
| CN(C(=O)Oc1cccc2cccnc12)c1ccccc1 | 1.95% |
| COc1ccccc1/C=C/C(=O)NCc1ccccn1 | -4.28% |
| COc1ccccc1/C=C/C(C)=O | -0.82% |
